Source: the supplement of paper PMC3545927
The list shows a part of the results. How many sequences the whole screen found active is unknown.

Target: furin, P09958
Experiment: furin cleavage Z-score vs untreated control; higher = more cleavage, active = 3.5 or more, inactive = 1 or less, 8 variable residues between constant flanks
Outline: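 Purified furin cleaved 8-mer peptides that were fused to a cDNA oligonucleotide and held on magnetic beads by their N-terminus. Each 0.01 ml reaction used a 1:10 enzyme:substrate ratio in 50 mM HEPES pH 7.5 with CaCl2 and NaCl and ran 7.5, 15 or 30 min. Released DNA was adapter-tagged by PCR and sequenced, and read counts gave abundance. The cleavage Z-score came from log counts against furin-free reactions, lowess-adjusted and scaled by median absolute deviation.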

furin, P09958, sequence (P09958 whole entry): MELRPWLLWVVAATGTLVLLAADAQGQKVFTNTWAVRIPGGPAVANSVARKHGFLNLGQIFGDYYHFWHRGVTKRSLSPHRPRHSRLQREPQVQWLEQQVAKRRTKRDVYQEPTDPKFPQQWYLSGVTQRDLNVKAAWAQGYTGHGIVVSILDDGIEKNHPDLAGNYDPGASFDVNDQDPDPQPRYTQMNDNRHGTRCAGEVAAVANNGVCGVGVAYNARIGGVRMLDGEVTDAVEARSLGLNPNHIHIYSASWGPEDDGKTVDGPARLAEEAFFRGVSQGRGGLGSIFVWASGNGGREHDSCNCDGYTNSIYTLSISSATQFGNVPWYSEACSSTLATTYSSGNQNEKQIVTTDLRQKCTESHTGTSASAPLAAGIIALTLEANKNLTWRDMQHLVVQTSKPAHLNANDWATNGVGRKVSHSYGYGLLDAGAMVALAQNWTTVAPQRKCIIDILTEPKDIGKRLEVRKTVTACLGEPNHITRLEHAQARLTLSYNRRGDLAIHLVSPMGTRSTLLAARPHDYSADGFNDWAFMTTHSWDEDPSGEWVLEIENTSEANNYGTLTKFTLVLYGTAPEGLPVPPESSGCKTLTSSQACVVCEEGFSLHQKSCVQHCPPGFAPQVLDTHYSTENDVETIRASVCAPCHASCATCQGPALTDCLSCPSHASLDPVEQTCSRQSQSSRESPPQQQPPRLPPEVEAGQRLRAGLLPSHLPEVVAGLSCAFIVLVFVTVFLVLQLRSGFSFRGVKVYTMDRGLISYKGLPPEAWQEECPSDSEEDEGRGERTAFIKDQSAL

Sequence | furin cleavage Z-score (7.5 min) | furin cleavage Z-score (15 min) | furin cleavage Z-score (30 min)
CARGSLLSPRAGNASASA [HC735] | 0.168 (inactive) | -0.587 (inactive) | -0.591 (inactive)
CARNKRTCSEAGNASASA [FS-2161] | 4.64 (active) | 4.66 (active) | 4.26 (active)
CAGSATLCSAAGNASASA [HC294] | -0.289 (inactive) | -0.124 (inactive) | -0.454 (inactive)
CARNKRTCSAAGNASASA [FS-2160] | 2.24 | 3.57 (active) | 2.82
CADNTTTSSEAGNASASA [HC1342] | -1.15 (inactive) | 0.112 (inactive) | -0.634 (inactive)
CAEVPCHRHSAGNASASA [HC2395] | 0.115 (inactive) | 0.712 (inactive) | 1.03
CAECHSTDATAGNASASA [HC819] | -0.594 (inactive) | -1.11 (inactive) | 0.253 (inactive)
CALFAGVDAEAGNASASA [HC349] | -0.796 (inactive) | -0.738 (inactive) | -0.0117 (inactive)
CAASAVLKRDAGNASASA [FS-751] | 0.168 (inactive) | -1.94 (inactive) | 1.16
CALGDREKRDAGNASASA [FS-548] | 4.49 (active) | 4.22 (active) | 4.54 (active)
CAASGREGRDAGNASASA [FS-402] | -0.371 (inactive) | -0.657 (inactive) | -0.187 (inactive)
CAIKDRNKRDAGNASASA [FS-251] | 11.9 (active) | 10.9 (active) | 8.42 (active)
CAFSAREKRDAGNASASA [FS-587] | 10.7 (active) | 11.3 (active) | 9.1 (active)
CAEVVTSTWYAGNASASA [HC2249] | -1.56 (inactive) | -0.21 (inactive) | -0.098 (inactive)
CALKKRSYFGAGNASASA [FS-2870] | 0.606 (inactive) | 0.802 (inactive) | 1.4
CAEVVNSTWVAGNASASA [HC138] | 0.467 (inactive) | -0.699 (inactive) | 1.06

Sequence | furin cleavage Z-score (7.5 min) | furin cleavage Z-score (15 min) | furin cleavage Z-score (30 min)
CALLSRPLRGAGNASASA [FS-1229] | -0.34 (inactive) | -0.208 (inactive) | -1.05 (inactive)
CALLSRKRRRAGNASASA [FS-1539] | 11.7 (active) | 12.2 (active) | 9.16 (active)
CAGAGRARRRAGNASASA [FS-995] | -0.00606 (inactive) | 2.14 | 1.07
CAPPSRARRRAGNASASA [FS-73] | 5.98 (active) | 6.69 (active) | 6.77 (active)
CADVNRLKREAGNASASA [FS-648] | 14.4 (active) | 13.9 (active) | 11.5 (active)
CALLSRKKREAGNASASA [FS-271] | 8.61 (active) | 6.86 (active) | 6.5 (active)
CAPPSREKKVAGNASASA [FS-1051] | -1.64 (inactive) | -0.193 (inactive) | 0.495 (inactive)
CAWLEVVTSTAGNASASA [HC2268] | 0.509 (inactive) | 1.8 | 1.63
CATKSRKKREAGNASASA [FS-1493] | 12.1 (active) | 10.8 (active) | 8.58 (active)
CALLSRRPRDAGNASASA [FS-611] | 10.2 (active) | 10.5 (active) | 8.78 (active)
CAALWRVSAEAGNASASA [HC1201] | -1.28 (inactive) | -0.15 (inactive) | -1.16 (inactive)
CALLSPRGSRAGNASASA [HC209] | 0.623 (inactive) | -0.229 (inactive) | 0.325 (inactive)
CALLSRVRREAGNASASA [FS-1540] | 7.59 (active) | 6.32 (active) | 5.92 (active)
CALLFRSNRDAGNASASA [FS-822] | 5.19 (active) | 4.77 (active) | 4.55 (active)
CALLFLLLADAGNASASA [HC521] | -0.353 (inactive) | -1.02 (inactive) | -2.28 (inactive)
CALLSCLTVPAGNASASA [HC251] | -1.14 (inactive) | 0.458 (inactive) | -0.633 (inactive)
